High-throughput results as filed in PubChem BioAssay.
Hits are enriched below; roughly 2.9% of the tested compounds scored in any of these assays.
PI5P4K alpha inh: inhibitors of human PI5P4K alpha | P48426 | PI5P4Kalpha enzyme, ADP-Glo luminescence, 60 min; hits give low values | max response, % | 1.2% of 330,000 active | AID 652105; active means max response of -50% or lower; inconclusive means between -30% and -50%; inactive means -30% or higher; further: value at the top dose of about 77 µM; on the % scale 0 is the no-effect control and ±100 the full control effect
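Reactions run in 0.038 M HEPES pH 7.4, 0.28 mM EGTA, 0.1% CHAPS and 5% DMSO, with PI5P4Kalpha, substrate, compound and 5 microM ATP final, one hour at room temperature. Readout is ADP-Glo luminescence.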
POLH inh: inhibitors of human DNA polymerase eta | Q9Y253 | recombinant Pol eta, fluorescent DNA replication assay | Potency, µM (highest dose often 114 µM), for the others: at the top dose activity change, negative = inhibition, hits mostly inhibitors | 1.2% of 390,000 active | AID 588591; further: potency means the concentration at half of the fitted maximal effect; on the % scale 0 is the no-effect control and ±100 the full control effect
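Pol eta at 10 nM preincubated with compounds 15 min at room temperature; reaction started with fluorescent substrate (50 nM final) and read kinetically at 0 and 10 min.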
Pol beta inh: inhibitors of human DNA polymerase beta; P06746; Pol beta primer extension/strand displacement, fluorescence kinetic; Potency, µM (doses to about 114 µM), for the others: at the highest dose activity change, negative = inhibition, hits mostly inhibitors; 1.3% of 340,000 active; AID 485314; further: potency means the concentration at half of the fitted maximal effect; on the % scale 0 is the no-effect control and ±100 the full control effect
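10 nM enzyme + cpd, 15 min RT; start with substrate 50 nM final; read 0 min and after 10 min RT. Corrected, normalized data; 4-parameter Hill curve fit.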
POLI inh: blocks human DNA polymerase iota activity | Pol iota fluorescent replication assay, 10 min | Potency, µM (doses to about 115 µM), for the others: at the top dose activity, negative = inhibition, usual class: inhibitors | 1% of 390,000 active; further: potency means the concentration at half of the fitted maximal effect
Target sequence (Q9UNA4 whole entry, looked up): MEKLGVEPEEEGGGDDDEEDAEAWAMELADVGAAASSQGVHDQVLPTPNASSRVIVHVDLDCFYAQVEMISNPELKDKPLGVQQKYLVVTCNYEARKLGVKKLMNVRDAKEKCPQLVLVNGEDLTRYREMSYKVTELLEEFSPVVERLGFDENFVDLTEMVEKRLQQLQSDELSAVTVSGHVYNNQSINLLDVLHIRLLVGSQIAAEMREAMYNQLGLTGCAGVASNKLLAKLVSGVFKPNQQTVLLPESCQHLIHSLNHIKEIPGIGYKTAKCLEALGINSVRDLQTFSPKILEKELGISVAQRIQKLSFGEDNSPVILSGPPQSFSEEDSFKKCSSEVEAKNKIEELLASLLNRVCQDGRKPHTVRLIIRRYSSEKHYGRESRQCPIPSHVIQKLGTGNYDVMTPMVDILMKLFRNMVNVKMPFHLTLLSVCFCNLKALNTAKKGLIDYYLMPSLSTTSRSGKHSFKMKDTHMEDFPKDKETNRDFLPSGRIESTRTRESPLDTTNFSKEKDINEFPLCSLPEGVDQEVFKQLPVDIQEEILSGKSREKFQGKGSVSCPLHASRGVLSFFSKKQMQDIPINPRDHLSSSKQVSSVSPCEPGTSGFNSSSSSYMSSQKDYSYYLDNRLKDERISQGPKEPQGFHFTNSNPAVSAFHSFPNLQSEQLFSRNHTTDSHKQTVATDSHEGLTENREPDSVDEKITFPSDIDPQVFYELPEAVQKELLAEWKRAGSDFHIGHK
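Fluorescent replication assay read twice, at 0 min and 10 min after adding 50 nM (final) substrate. Enzyme (10 nM) and compounds were first incubated 15 min at room temperature; enzyme-free buffer wells were negative controls.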
12-LOX inh: inhibitors of human 12S-lipoxygenase ALOX12; Potency, µM (titrated, usually from 108 µM), inactives show at the top dose activity change, negative = inhibition, actives largely listed as inhibitors; purified 12hLO, xylenol orange hydroperoxide absorbance; P18054; 1.1% of 580,000 active; AID 1671190; further: potency means the concentration at half of the fitted maximal effect; on the % scale 0 is the no-effect control and ±100 the full control effect
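Purified human 12hLO (150 nM final) in 25 mM Hepes, 0.01% Triton X-100, pH 7.0 was preincubated 15 min at room temperature with compound. Then 40 uM arachidonic acid was added, 30 min. Hydroperoxide was read by Fe-XO absorbance ratio 573/405 nm.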
Pol kappa inh: DNA polymerase kappa (human) inhibition | purified Pol kappa, fluorescent DNA synthesis assay, 10 min | Q9UBT6 | Potency, µM (top dose mostly 107 µM), without a hit: top-dose activity, negative = inhibition, hits mostly inhibitors | 0.53% of 400,000 active; further: potency means the concentration at half of the fitted maximal effect; on the % scale 0 is the no-effect control and ±100 the full control effect
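Kinetic fluorescence screen: compound preincubated 15 min RT with 10 nM enzyme; 50 nM substrate (final) initiates; reads at 0/10 min.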
An asterisk follows results filed as active; ? = inconclusive; / = no result given; ! = a repeat was not active; [ ] = remark or other dose. Unless noted, the call rests on the fitted dose curve; in most records, active means well fitted inhibition curve with a large enough effect; inconclusive means small, poorly fitted or top-dose-only effect, or another doubt; inactive means no such curve, though single readings can be large or run the other way.

SMILES	PI5P4K alpha inh	POLH inh	Pol beta inh	POLI inh	12-LOX inh	Pol kappa inh
CN(Cc1ccccc1)S(=O)(=O)c1ccc(NC(=O)CN2CCN(c3ccccc3O)CC2)cc1	/	/	/	/	-3%	/
Cc1ccc(NC2=C(Cl)C(=O)OC2OC(=O)c2ccc(C)cc2)cc1 (centres undefined)	2	-12%	?	27%	7.9µM*	-12%
Cc1ccc(-n2c(O)c(C=NC3CCS(=O)(=O)C3)c3ccccc3c2=O)cc1C (centres undefined)	/	6%	0%	-5%	4%[57.4 µM]	-9%
Nc1cc(F)ccc1N1CCCCCC1	1	-15%	22%	56%	-14%	-4%
CNC(=O)CNC(=O)c1cccc(Br)c1	/	/	/	/	11%	/
Cc1ccc(C2NC(=O)c3c(sc(C)c3C)N2)c(O)c1 (centres undefined)	/	-4%	1%	?	40µM*	-25%
COc1ccc(C(=O)COC(=O)CN2C(=O)c3ccccc3C2=O)c(OC)c1	-7	-8%	-24%	22%	14%	-15%
CC1=Nc2cc(C(=O)O)ccc2Sc2ccc(Br)cc21	-16	50µM*	1%	?	45µM*	?
CC(=O)N(c1ccc2oc(=O)sc2c1)S(=O)(=O)c1ccccc1	-18	-8%	35%	-17%	?	-6%
O=C(COCc1cc(-c2ccc(F)cc2)on1)Nc1ccccc1F	/	/	/	/	0%	/
O=C(c1ccc(F)cc1)N(c1ccccc1F)C(CCc1ccccc1)c1nc2ccccc2[nH]1 (centres undefined)	/	/	/	/	5µM*	/
Cc1ccc(-c2ccc(O)cc2)cc1	/	/	/	/	-49%	/
CCOC(=O)NC1(NC2CCCCC2)Oc2ccccc2O1	/	-1%	25µM*	71µM*	-46%	79µM*
CN(C)Cc1ccccc1-c1cc(N(C)C)ncn1	/	/	/	/	40µM*	-5%[60.1 µM]
COc1cccc(N2C(=O)NC(=NC3CCCCC3)C23CCCN(CC2CC2)C3)c1 (centres undefined)	/	/	/	/	8%[6.33 µM]	/
O=C(N/N=C/c1ccc(OCC(=O)N2CCCCC2)cc1)c1ccccc1O	-19	-4%	-1%	11%	-22%	-6%
COc1ccc(-c2ccc3c(c2)S(=O)(=O)c2cccc(C(=O)NC[C@@H]4CCCO4)c2C3=O)cc1OC	-9	28µM*	/	?	?	-10%
Cc1ccc(SCc2cn3cc(Cl)ccc3n2)cc1	9	-13%	0%	4%	29%	3%
COc1ccccc1OCC(=O)NCc1ccco1	/	0%	8%	-6%	0%	1%
O=C1NC(=S)N/C1=C/c1cccc([N+](=O)[O-])c1O	-89*	?	-14%	6%	?	-13%
N#C/C(=C\c1ccc[nH]1)C(=O)Nc1ccccc1[N+](=O)[O-]	-65*	?	-5%	71µM*	?	?
Cc1ccc(-c2cc(-c3ccccc3Cl)c(C#N)c(N)n2)o1	?	4%	-5%	?	7.1µM*	1%
O=C(NC(=S)Nc1ccc2c(c1)OCCO2)c1cccc2ccccc12	4	-14%	18%	5%	16µM*	-12%[60.1 µM]
CN(C)CCCN(C(=O)c1ccc2c(c1)OCCO2)c1nc2ccc(Cl)cc2s1	/	/	2%	/	45µM*	/
c1ccc(-c2nnsc2-c2ccccc2)cc1	-60*	-9%	-2%	27%	/	-6%
SMILES	PI5P4K alpha inh	POLH inh	Pol beta inh	POLI inh	12-LOX inh	Pol kappa inh
O=C(OCc1coc(-c2ccc(F)cc2)n1)c1ccc2nccnc2c1	/	/	/	/	-1%	/
O=C(O)c1cc(O)c2c(c1)[C@H]([C@H]1c3cc(C(=O)O)cc(O)c3C(=O)c3c(O[C@@H]4OC(CO)C(O)C(O)C4O)cccc31)c1cccc(O[C@@H]3OC(CO)C(O)C(O)C3O)c1C2=O (some centres undefined)	/	/	/	/	/	0.89µM*
CC(=O)NC1(C)CCN(Cc2cccc(-c3cccc(Cl)c3)c2)C1 (centres undefined)	/	/	/	/	40µM*	/
COc1ccc(Nc2nc3[nH]c(=O)cc(O)c3s2)cc1	?	-19%	45µM*	84%	?	6%
COc1ccc(-c2cc(C(=O)NN)n(-c3ccccc3)n2)cc1	4	-10%	7%	8%	27%	-20%
Cc1ccc(NC(=S)NNc2ccc([N+](=O)[O-])cc2S(=O)(=O)Nc2ccccc2C(=O)O)cc1C	-73*	28µM*	?	-11%	10µM*	-25%
CC(C)C(=O)NC(=S)/C=C1/N(C)c2ccccc2C1(C)C	-9	-20%	-3%	127%	35µM*	3%
Cc1ccc2c(C(=O)CCl)c(C)[nH]c2c1	6	?	8%	10µM*	?	-8%
CCOCCCNc1nc2c(c(=O)n(C)c(=O)n2C)n1Cc1ccc(Cl)c(Cl)c1	/	/	/	/	-1%	/
COc1ccc(C(=O)N2CCC3(CC2)NC(=O)N(c2cccc(Cl)c2)N3)cc1	/	/	/	/	1.8µM*	/
Cc1nc2cc(NC(=O)C(C)Oc3ccc(C#N)cc3)ccc2o1 (centres undefined)	/	/	/	/	14%	/
CCCn1nc(C(=O)Nc2ccc(C)cn2)c2ccccc2c1=O	/	/	/	/	-1%	/
CCOC(=O)CSc1nnc(NC(=O)CN2CCCCC2)s1	-17	-10%	19%	37%	6.3µM*	4%
O=C(NC(=S)NCc1ccc(F)cc1)c1ccccc1	1	-13%	4%	-13%	16µM*	-13%
CC(C)Cc1ccc(C(C)C(=O)NC(Cc2ccccc2)C(N)=O)cc1 (centres undefined)	/	/	/	/	8%	/
CCOc1ccc(-c2nc3c4c5c(sc4ncn3n2)COC(C)(C)C5)cc1	/	/	/	/	42%	/
Cc1c(C(=O)NCc2cccc(Br)c2)oc2ccc3c(c12)C(=O)CC(C)(C)O3	/	/	8%	79µM*	-20%	?
COc1cc(-c2noc(-c3ccc(NCc4ccccc4)c([N+](=O)[O-])c3)n2)cc(OC)c1OC	/	-16%	45µM*	-8%	-13%	-15%
O=C(Cn1c(=O)n(-c2ccccc2F)c(=O)c2sccc21)NC1CCc2ccccc21 (centres undefined)	/	/	/	/	-4%	/
Cc1ccc(-c2cc(C(=O)NCCCn3ccnc3)c3cc(Br)ccc3n2)o1	-26	?	-22%	?	/	?
O=c1/c(=C/c2ccco2)sc2nc(-c3ccccc3Br)nn12	?	16µM*	35µM*	?	0%[57.4 µM]	79µM*
N#Cc1ccc(-c2csc(NC(=O)c3ccc(N4C(=O)CCC4=O)cc3)n2)cc1	-12	-7%	2%	22%	-20%	7%
CS(=O)(=O)N1Cc2ccccc2CC1C(=O)OCC(=O)NCCc1ccc(S(N)(=O)=O)cc1 (centres undefined)	-4	-15%	/	29%	19%	-3%
CN(C(=O)c1cccc(Cl)c1)C1CCCc2ccccc21 (centres undefined)	/	/	/	/	5%[176 µM]	/
O=C(OCc1cc(=O)n2nc(-c3cccs3)sc2n1)c1ccccc1	/	79µM*	35µM*	79µM*	-17%	-23%
CSC1=NS(=O)(=O)c2c(C)nn(C)c2S1	-76*	-11%	25%	-10%	?	0%
COc1ccc(NS(=O)(=O)c2cccc(C(=O)Nc3ccccc3C(=O)O)c2)cc1	-5	-5%	20%	19%	?	5%
CCCNC(=O)N[C@@H]1CCC[C@@H](C(=O)NCCOC)CC(=O)N(C)C1	/	/	/	/	25µM*	/
